Targets with a hit are over-represented here; the source holds about 8,800 in all. About 0.5% of all pairs of compound and target were hits.

UniProt P41240, sequence (P41240 whole entry, looked up): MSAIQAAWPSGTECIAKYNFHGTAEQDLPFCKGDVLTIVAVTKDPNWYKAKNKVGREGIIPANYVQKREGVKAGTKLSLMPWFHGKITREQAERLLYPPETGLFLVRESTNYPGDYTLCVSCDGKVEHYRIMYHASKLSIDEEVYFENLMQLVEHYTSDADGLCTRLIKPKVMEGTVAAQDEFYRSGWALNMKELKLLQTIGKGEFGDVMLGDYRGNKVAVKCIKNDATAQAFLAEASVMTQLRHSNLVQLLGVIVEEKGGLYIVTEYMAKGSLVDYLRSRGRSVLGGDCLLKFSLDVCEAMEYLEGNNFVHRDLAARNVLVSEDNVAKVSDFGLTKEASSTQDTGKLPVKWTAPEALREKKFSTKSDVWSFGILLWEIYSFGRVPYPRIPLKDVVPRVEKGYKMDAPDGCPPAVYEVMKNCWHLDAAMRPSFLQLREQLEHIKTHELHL
UniProt P83436, sequence (P83436 whole entry, looked up): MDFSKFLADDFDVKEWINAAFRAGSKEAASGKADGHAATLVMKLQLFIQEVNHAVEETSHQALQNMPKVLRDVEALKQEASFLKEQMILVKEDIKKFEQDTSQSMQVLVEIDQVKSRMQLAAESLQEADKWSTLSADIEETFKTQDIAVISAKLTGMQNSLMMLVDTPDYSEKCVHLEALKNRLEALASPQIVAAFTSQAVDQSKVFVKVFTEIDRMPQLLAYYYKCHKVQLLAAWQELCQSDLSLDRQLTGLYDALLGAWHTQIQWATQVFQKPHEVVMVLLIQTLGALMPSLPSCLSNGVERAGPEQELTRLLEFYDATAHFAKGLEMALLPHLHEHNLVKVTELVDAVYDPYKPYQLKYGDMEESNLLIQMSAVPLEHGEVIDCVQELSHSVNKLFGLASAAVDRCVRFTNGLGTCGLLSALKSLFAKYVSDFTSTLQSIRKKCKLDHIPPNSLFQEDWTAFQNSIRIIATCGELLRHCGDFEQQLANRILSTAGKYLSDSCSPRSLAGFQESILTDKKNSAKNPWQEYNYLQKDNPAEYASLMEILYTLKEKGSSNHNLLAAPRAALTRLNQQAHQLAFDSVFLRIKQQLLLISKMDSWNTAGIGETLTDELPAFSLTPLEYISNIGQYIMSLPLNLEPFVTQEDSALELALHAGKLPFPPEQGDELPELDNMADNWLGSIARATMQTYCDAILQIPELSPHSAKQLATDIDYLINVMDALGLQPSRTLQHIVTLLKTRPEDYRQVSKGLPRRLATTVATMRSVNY
UniProt P33240, sequence (P33240 whole entry, looked up): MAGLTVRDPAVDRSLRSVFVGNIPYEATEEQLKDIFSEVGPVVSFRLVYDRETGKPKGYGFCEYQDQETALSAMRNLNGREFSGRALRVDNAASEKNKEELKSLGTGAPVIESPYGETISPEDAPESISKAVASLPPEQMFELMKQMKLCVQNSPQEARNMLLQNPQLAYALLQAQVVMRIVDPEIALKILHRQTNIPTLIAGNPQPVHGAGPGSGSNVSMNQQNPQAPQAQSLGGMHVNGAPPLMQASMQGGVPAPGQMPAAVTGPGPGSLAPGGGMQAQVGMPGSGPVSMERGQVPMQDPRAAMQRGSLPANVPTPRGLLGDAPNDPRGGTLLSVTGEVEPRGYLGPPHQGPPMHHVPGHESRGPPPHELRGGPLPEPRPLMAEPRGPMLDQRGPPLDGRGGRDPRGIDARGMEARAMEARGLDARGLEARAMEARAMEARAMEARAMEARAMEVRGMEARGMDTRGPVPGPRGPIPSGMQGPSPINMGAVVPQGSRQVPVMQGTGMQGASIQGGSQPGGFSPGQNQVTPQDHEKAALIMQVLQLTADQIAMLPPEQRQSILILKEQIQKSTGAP
UniProt P67870, sequence (P67870 whole entry, looked up): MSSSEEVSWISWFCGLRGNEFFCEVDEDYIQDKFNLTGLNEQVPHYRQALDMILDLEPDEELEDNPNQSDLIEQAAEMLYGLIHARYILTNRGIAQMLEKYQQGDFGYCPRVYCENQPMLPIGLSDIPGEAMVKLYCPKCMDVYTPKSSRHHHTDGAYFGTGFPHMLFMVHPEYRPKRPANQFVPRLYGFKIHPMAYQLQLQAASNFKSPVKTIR
UniProt O75534, sequence (O75534 whole entry, looked up): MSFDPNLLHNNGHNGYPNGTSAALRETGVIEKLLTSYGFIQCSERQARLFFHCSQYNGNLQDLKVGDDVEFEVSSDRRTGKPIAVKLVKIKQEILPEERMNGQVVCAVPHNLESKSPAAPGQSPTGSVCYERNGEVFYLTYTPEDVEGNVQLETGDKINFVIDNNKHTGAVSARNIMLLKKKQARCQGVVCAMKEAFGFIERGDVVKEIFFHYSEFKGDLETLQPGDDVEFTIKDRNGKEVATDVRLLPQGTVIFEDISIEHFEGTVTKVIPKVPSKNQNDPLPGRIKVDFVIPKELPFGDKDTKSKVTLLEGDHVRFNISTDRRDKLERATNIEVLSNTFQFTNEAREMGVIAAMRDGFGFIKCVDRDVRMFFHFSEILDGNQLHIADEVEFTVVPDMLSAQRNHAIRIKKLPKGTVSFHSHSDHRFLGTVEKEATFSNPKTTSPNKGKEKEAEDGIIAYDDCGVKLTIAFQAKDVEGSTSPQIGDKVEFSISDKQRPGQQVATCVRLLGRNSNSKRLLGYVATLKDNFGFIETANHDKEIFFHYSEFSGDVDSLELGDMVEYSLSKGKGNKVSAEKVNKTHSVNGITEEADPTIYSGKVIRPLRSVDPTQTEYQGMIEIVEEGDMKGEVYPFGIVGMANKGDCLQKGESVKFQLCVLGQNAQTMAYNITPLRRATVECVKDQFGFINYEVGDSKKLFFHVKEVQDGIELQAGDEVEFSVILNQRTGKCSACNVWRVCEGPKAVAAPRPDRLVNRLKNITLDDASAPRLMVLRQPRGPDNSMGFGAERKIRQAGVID
UniProt Q14008, sequence (Q14008 whole entry, looked up): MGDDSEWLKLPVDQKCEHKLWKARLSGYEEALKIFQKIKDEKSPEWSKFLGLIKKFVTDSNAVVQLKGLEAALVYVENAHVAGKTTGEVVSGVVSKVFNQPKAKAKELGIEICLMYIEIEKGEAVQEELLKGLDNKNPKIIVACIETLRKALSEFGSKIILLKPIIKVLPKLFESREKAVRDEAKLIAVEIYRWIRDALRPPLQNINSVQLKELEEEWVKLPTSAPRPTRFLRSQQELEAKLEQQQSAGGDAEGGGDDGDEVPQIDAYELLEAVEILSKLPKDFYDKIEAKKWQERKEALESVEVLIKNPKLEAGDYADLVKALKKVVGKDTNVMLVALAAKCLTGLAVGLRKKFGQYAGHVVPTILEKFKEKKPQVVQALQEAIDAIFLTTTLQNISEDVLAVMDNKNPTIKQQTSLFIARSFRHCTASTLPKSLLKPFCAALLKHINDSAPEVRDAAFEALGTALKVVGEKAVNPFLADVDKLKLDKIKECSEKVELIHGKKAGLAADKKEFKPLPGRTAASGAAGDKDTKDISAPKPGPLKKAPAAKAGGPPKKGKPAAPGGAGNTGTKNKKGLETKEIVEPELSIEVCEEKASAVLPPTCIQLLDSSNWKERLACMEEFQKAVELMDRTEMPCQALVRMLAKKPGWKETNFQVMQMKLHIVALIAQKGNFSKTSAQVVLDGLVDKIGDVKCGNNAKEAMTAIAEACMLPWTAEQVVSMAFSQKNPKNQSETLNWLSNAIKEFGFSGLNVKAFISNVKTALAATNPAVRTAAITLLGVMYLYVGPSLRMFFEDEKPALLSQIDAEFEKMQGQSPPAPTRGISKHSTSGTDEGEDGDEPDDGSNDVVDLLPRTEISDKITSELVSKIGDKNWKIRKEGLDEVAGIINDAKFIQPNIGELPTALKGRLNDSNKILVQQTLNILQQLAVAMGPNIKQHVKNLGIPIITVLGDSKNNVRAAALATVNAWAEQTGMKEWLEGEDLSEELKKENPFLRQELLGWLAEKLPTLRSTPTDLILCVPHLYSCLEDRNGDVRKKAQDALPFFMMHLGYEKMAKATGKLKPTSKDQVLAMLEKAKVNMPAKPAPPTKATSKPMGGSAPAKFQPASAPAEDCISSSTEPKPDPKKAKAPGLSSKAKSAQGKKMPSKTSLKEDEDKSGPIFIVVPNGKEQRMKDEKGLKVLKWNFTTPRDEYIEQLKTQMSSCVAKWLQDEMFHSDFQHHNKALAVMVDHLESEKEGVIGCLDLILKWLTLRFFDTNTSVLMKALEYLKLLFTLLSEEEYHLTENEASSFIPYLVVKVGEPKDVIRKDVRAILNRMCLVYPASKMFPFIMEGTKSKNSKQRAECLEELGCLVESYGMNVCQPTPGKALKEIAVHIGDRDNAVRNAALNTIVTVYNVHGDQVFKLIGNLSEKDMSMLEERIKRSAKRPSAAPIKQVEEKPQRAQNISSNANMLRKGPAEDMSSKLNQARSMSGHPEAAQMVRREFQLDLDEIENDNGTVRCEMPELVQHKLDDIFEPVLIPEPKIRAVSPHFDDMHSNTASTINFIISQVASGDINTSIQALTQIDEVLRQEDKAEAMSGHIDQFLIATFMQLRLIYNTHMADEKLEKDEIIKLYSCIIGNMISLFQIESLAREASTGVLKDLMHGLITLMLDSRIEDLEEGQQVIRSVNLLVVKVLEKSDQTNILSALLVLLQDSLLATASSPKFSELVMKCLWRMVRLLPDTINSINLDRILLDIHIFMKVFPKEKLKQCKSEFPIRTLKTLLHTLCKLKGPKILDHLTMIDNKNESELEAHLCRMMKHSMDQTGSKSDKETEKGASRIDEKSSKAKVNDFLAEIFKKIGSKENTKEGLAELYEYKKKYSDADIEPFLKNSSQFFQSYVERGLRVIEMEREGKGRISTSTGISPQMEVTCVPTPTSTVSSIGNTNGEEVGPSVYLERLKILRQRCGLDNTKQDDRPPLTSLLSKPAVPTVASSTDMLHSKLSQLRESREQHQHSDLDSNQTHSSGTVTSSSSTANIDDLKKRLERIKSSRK
UniProt Q9P003, sequence (Q9P003 whole entry, looked up): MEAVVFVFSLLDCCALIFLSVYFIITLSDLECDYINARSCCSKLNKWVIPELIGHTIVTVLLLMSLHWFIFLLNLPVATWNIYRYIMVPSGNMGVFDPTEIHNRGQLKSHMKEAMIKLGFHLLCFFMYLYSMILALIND

Compound in one test: CC1=C(SC2=C1C(=N[C@H](C3=NN=C(N32)C)CC(=O)N)C4=CC=C(C=C4)Cl)C
In words: log2 fold change, soluble protein after heating vs DMSO (PISA); higher = thermal stabilisation; K562 lysate, 10 uM; active = over 0.2 and 3.5 SD of the protein, either way, in both replicates (recomputed). A digest of the protocol: (§1)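 Following dounce homogenisation of K562 pellets in PBS pH 7.4 with 1 mM MgCl2, crude extract at 1 mg/mL protein was incubated for 30 min with 10 μM compound. Aliquots were then heated for 3 min over 48°C-58°C and pooled, NP-40 was added to 0.5% at 4°C, and soluble protein was recovered as the supernatant at 21,000xg for 90 min. Channel-sum-equalised TMTpro 16plex LC-MS/MS quantified this protein. Each value, from duplicates, is a log-two fold change in thermal stability relative to solvent controls.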
On to CSDE1 isoform 4 (UniProt O75534), for which the log2 fold change was -0.009 (inactive). Same read-out and setting: in the case of COG2 (UniProt Q14746) it was -0.034 (inactive). Same read-out and setting: in the case of CKAP5 (UniProt Q14008) it was -0.019 (inactive); in that of DICER1 (UniProt Q9UPY3), 0.006 (inactive); in that of DENND6A (UniProt Q8IWF6), -0.008 (inactive). Same read-out and setting: in the case of CSNK2B (UniProt P67870) it was 0.024 (inactive). As for DENND1B (UniProt Q6P3S1), the log2 fold change was -0.205 (inactive). Still for that read-out and setting: in the case of CIC (UniProt I3L1Q4) it was 0.225 (inactive); in that of CSK (UniProt P41240), -0.049 (inactive); in that of CWC22 (UniProt Q9HCG8), 0.028 (inactive). Consider CSTF2 (UniProt P33240), for which the log2 fold change was 0.021 (inactive). Same read-out and setting: in the case of CSAD isoform 3 (UniProt Q9Y600) it was 0.137 (inactive); in that of COTL1 (UniProt Q14019), -0.019 (inactive); in that of CNIH4 (UniProt Q9P003), -0.301 (inactive).

In the case of DAZAP1 (UniProt Q96EP5), the log2 fold change was -0.046 (inactive). Take CLIC2 (UniProt O15247): the log2 fold change was 0.033 (inactive). On to DLGAP5 (UniProt Q15398), for which the log2 fold change is -0.006 (inactive).

In the case of COG7 (UniProt P83436), the log2 fold change was 0.026 (inactive). Same read-out and setting: in the case of COG5 isoform 2 (UniProt Q9UP83) it was 0.045 (inactive); in that of COL6A5 (UniProt A8TX70), 0.052 (inactive).

On to DES (UniProt P17661), for which the log2 fold change was 0.05 (inactive). On the same count and under the same terms, in the case of DCP2 (UniProt Q8IU60) it was -0.001 (inactive).

Compound in the next test: CC1=C2C(=CC=C1)N=C(N(C2=O)C3=CC=CC=C3C)CN4C=NC5=C(N=CN=C54)N
Described as above. A digest of the protocol: as §1
As to DMAC2L (UniProt Q99766), the log2 fold change is 0.057 (inactive). The same measure, in the same setting: in the case of CXCL14 (UniProt O95715) it was 0.128 (inactive); in that of CMBL (UniProt Q96DG6), -0.027 (inactive).

Regarding DOCK8 (UniProt Q8NF50), the log2 fold change was 0.013 (inactive).

DPY19L3 (UniProt Q6ZPD9): the log2 fold change is -0.106 (inactive). Take DCP1A (UniProt Q9NPI6): the log2 fold change is 0.025 (inactive). In the case of CORO7 isoform 3 (UniProt P57737), the log2 fold change is 0.033 (inactive). Same read-out and setting: in the case of CINP isoform 3 (UniProt Q9BW66) it was 0.039 (inactive).

In the case of DENND4A isoform 2 (UniProt Q7Z401), the log2 fold change was -0.007 (inactive).

For the target CXorf38 (UniProt Q8TB03), the log2 fold change is -0.021 (inactive). On the same count and under the same terms, in the case of DDX54 isoform 2 (UniProt Q8TDD1) it was 0.09 (inactive); in that of CSDE1 isoform 4 (UniProt O75534), -0.017 (inactive). For COG2 (UniProt Q14746), the log2 fold change is 0.054 (inactive). Still for that read-out and setting: in the case of CKAP5 (UniProt Q14008) it was 0.01 (inactive). As to DICER1 (UniProt Q9UPY3), the log2 fold change was 0.045 (inactive).

In the case of DENND6A (UniProt Q8IWF6), the log2 fold change is -0.026 (inactive). On the same count and under the same terms, in the case of CSNK2B (UniProt P67870) it was -0.068 (inactive); in that of DENND1B (UniProt Q6P3S1), -0.062 (inactive); in that of CSK (UniProt P41240), -0.019 (inactive). The same measure, in the same setting: in the case of CWC22 (UniProt Q9HCG8) it was 0.034 (inactive). On the same count and under the same terms, in the case of CSTF2 (UniProt P33240) it was 0.055 (inactive); in that of COTL1 (UniProt Q14019), 0.01 (inactive); in that of CNIH4 (UniProt Q9P003), -0.017 (inactive). DAZAP1 (UniProt Q96EP5): the log2 fold change was 0.005 (inactive). The same measure, in the same setting: in the case of CLIC2 (UniProt O15247) it was 0 (inactive); in that of DLGAP5 (UniProt Q15398), 0.009 (inactive).

As to COG7 (UniProt P83436), the log2 fold change is 0.01 (inactive). On the same count and under the same terms, in the case of COG5 isoform 2 (UniProt Q9UP83) it was -0.042 (inactive); in that of COL6A5 (UniProt A8TX70), 0.089 (inactive). On the same count and under the same terms, in the case of DES (UniProt P17661) it was 0.062 (inactive); in that of DCP2 (UniProt Q8IU60), 0.041 (inactive).

The values above are taken from the supplement of paper PMC10849652.
